# The full list was thinned out, with the strongest signals kept by preference.
# B1: LlpA (Burkholderia cenocepacia) (protein)
# chain: MGSSHHHHHHSSGLVPRGSHKILGSNETLSAGNVVYSDNGQYHLAMQTDGNLVVYGPTGAVWQSQTSGSGGNRAVMQGDGNLVIYRADNTAAWSSKTAHPGAFLAVQDDGNVVIYWPRPAWASNTSDPATQQSAESKYLASGSTMSAGQTVTVAQYMLVFQADGNLVLYKNGGNPIWSTGTQGKGATYAVMQSDGNFVIYAGSTALWSTKTNGANGAQLVLQSDGNLVIYAPTAAWSTKFGLVTAPTSTSTSNNGPGSGICVGVCPPHPLNGNPFSPVGVGTTGLGFPTPGYPGAAF
# Assays:
# Assay in all cases: glycan array binding signal (z-score within array); higher = stronger binding
# Conditions in all cases: glycan notation: IUPAC condensed, linker removed
# [1] = target: GlcNAc(b1-2)Man(a1-3)[GlcNAc(b1-4)][GlcNAc(b1-2)Man(a1-6)]Man(b1-4)GlcNAc(b1-4)GlcNAc
# Method in brief: (§1)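 The binding signal is a Z-score computed within each array and averaged over linkers. Arrays of the same protein sequence at different concentrations or buffers were also averaged together. Data originate from 3228 arrays in the Consortium for Functional Glycomics database, kept only where the protein sequence was available.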
# [2] = target: GlcNAc(b1-2)Man(a1-3)[GlcNAc(b1-4)][GlcNAc(b1-2)Man(a1-6)]Man(b1-4)GlcNAc(b1-4)[Fuc(a1-6)]GlcNAc
# Method in brief: as §1
# [3] = target: GlcNAc(b1-2)[GlcNAc(b1-4)]Man(a1-3)[GlcNAc(b1-4)][GlcNAc(b1-2)[GlcNAc(b1-6)]Man(a1-6)]Man(b1-4)GlcNAc(b1-4)GlcNAc
# Method in brief: as §1
# [4] = target: GlcNAc(b1-3)Gal(b1-3)GalNAc
# Method in brief: as §1
# [5] = target: GlcNAc(b1-3)Gal(b1-4)GlcNAc
# Method in brief: as §1
# [6] = target: GlcNAc(b1-3)Gal(b1-4)GlcNAc(b1-3)Gal(b1-4)GlcNAc(b1-2)[GlcNAc(b1-3)Gal(b1-4)GlcNAc(b1-3)Gal(b1-4)GlcNAc(b1-6)]Man(a1-6)[GlcNAc(b1-3)Gal(b1-4)GlcNAc(b1-3)Gal(b1-4)GlcNAc(b1-2)Man(a1-3)]Man(b1-4)GlcNAc(b1-4)[Fuc(a1-6)]GlcNAc
# Method in brief: as §1
# [7] = target: GlcNAc(b1-3)Gal(b1-4)GlcNAc(b1-3)Gal(b1-4)GlcNAc(b1-3)Gal(b1-4)GlcNAc(b1-2)[GlcNAc(b1-3)Gal(b1-4)GlcNAc(b1-3)Gal(b1-4)GlcNAc(b1-3)Gal(b1-4)GlcNAc(b1-6)]Man(a1-6)[GlcNAc(b1-3)Gal(b1-4)GlcNAc(b1-3)Gal(b1-4)GlcNAc(b1-3)Gal(b1-4)GlcNAc(b1-2)Man(a1-3)]Man(b1-4)GlcNAc(b1-4)[Fuc(a1-6)]GlcNAc
# Method in brief: as §1
# [8] = target: GlcNAc(b1-3)Gal(b1-4)GlcNAc(b1-3)Gal(b1-4)GlcNAc(b1-3)Gal(b1-4)GlcNAc(b1-3)Gal(b1-4)GlcNAc(b1-2)Man(a1-3)[GlcNAc(b1-3)Gal(b1-4)GlcNAc(b1-3)Gal(b1-4)GlcNAc(b1-3)Gal(b1-4)GlcNAc(b1-3)Gal(b1-4)GlcNAc(b1-2)Man(a1-6)]Man(b1-4)GlcNAc(b1-4)GlcNAc
# Method in brief: as §1
# [9] = target: GlcNAc(b1-3)Gal(b1-4)GlcNAc(b1-3)Gal(b1-4)GlcNAc(b1-3)Gal(b1-4)GlcNAc(b1-3)Gal(b1-4)GlcNAc(b1-2)[GlcNAc(b1-3)Gal(b1-4)GlcNAc(b1-3)Gal(b1-4)GlcNAc(b1-3)Gal(b1-4)GlcNAc(b1-3)Gal(b1-4)GlcNAc(b1-6)]Man(a1-6)[GlcNAc(b1-3)Gal(b1-4)GlcNAc(b1-3)Gal(b1-4)GlcNAc(b1-3)Gal(b1-4)GlcNAc(b1-3)Gal(b1-4)GlcNAc(b1-2)Man(a1-3)]Man(b1-4)GlcNAc(b1-4)[Fuc(a1-6)]GlcNAc
# Method in brief: as §1
# [10] = target: GlcNAc(b1-3)[GlcNAc(b1-6)]GalNAc
# Method in brief: as §1
# [11] = target: Man(a1-2)Man(a1-2)Man(a1-6)[Man(a1-3)]Man
# Method in brief: as §1
# [12] = target: Man(a1-2)Man(a1-3)[Man(a1-2)Man(a1-6)]Man(a1-6)[Man(a1-2)Man(a1-2)Man(a1-3)]Man
# Method in brief: as §1
# [13] = target: Man(a1-3)[Man(a1-6)]Man(b1-4)GlcNAc(b1-4)GlcNAc
# Method in brief: as §1
# [14] = target: Neu5Ac(a2-3)Gal(b1-3)GlcNAc(b1-2)[Neu5Ac(a2-3)Gal(b1-3)GlcNAc(b1-4)]Man(a1-6)[Neu5Ac(a2-3)Gal(b1-3)GlcNAc(b1-2)Man(a1-3)]Man(b1-4)GlcNAc(b1-4)GlcNAc
# Method in brief: as §1
# [15] = target: Neu5Ac(a2-3)Gal(b1-4)[Fuc(a1-3)]GlcNAc
# Method in brief: as §1
# [16] = target: Neu5Ac(a2-3)GalNAc(b1-4)GlcNAc
# Method in brief: as §1
# [17] = target: Neu5Ac(a2-3)[GalNAc(b1-4)]Gal(b1-4)GlcNAc
# Method in brief: as §1
# [18] = target: Neu5Ac(a2-6)Gal(b1-3)GlcNAc(b1-3)[Gal(b1-4)GlcNAc(b1-6)]Gal(b1-4)Glc
# Method in brief: as §1
# [19] = target: Neu5Ac(a2-6)Gal(b1-4)GlcNAc
# Method in brief: as §1
# [20] = target: Neu5Ac(a2-6)Gal(b1-4)GlcNAc(b1-2)Man(a1-3)[Man(a1-6)]Man(b1-4)GlcNAc(b1-4)GlcNAc
# Method in brief: as §1
# [21] = target: Neu5Ac(a2-6)Gal(b1-4)GlcNAc(b1-3)Gal(b1-4)GlcNAc(b1-3)Gal(b1-4)GlcNAc(b1-2)Man(a1-3)[Neu5Ac(a2-6)Gal(b1-4)GlcNAc(b1-3)Gal(b1-4)GlcNAc(b1-3)Gal(b1-4)GlcNAc(b1-2)Man(a1-6)]GalNAc
# Method in brief: as §1
# [22] = target: Neu5Ac(a2-6)Gal(b1-4)GlcNAc(b1-6)[Gal(b1-3)GlcNAc(b1-3)]Gal(b1-4)Glc
# Method in brief: as §1
# [23] = target: Neu5Ac(a2-6)GalNAc(b1-4)GlcNAc6S
# Method in brief: as §1
# Neu5Ac(b2-6)GalNAc = target: Neu5Ac(b2-6)GalNAc
# Method in brief: as §1
# [24] = target: Neu5Gc(a2-3)Gal(b1-4)GlcNAc
# Method in brief: as §1
binder,measurement,setting,value
B1,glycan array binding signal (z-score),[1],0.686
same,glycan array binding signal (z-score),[2],-0.623
same,glycan array binding signal (z-score),[3],-0.839
same,glycan array binding signal (z-score),[4],0.088
same,glycan array binding signal (z-score),[5],-0.175
same,glycan array binding signal (z-score),[6],1.97
same,glycan array binding signal (z-score),[7],2.12
same,glycan array binding signal (z-score),[8],1.56
same,glycan array binding signal (z-score),[9],1.97
same,glycan array binding signal (z-score),[10],0.522
same,glycan array binding signal (z-score),[11],-0.239
same,glycan array binding signal (z-score),[12],0.07
same,glycan array binding signal (z-score),[13],-0.516
same,glycan array binding signal (z-score),[14],0.118
same,glycan array binding signal (z-score),[15],-0.785
same,glycan array binding signal (z-score),[16],-0.208
same,glycan array binding signal (z-score),[17],-0.447
same,glycan array binding signal (z-score),[18],-0.697
same,glycan array binding signal (z-score),[19],-0.538
same,glycan array binding signal (z-score),[20],0.308
same,glycan array binding signal (z-score),[21],1.99
same,glycan array binding signal (z-score),[22],0.132
same,glycan array binding signal (z-score),[23],0.676
same,glycan array binding signal (z-score),Neu5Ac(b2-6)GalNAc,-0.883
same,glycan array binding signal (z-score),[24],-0.079
